Laboratory results from PubChem BioAssay AID1159580 (chemical genetic matrix, 2015).
Several values for one entry are separate records, joined by “and”; a condition that tells them apart may be missing. Equal values may be shown once. About 2,000 (36%) of roughly 5,500 compounds were called active. Not shown: some 18% with an inconclusive outcome. Rule as the data show it: active = normalized growth mostly below about 0.91 (no sharp cut-off); inconclusive = no clear call, values can overlap the other calls; inactive = mostly above about 0.92. This is one part of the list.

Assay: chemical genetic growth profiling, strain panel (AID 1159580);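 also: tested at 20 µM; growth read once vehicle control cultures reached saturation at 30 °C; 1 = growth at the plate median or of vehicle wells; lower values mean less growth of the strain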
Details: S. cerevisiae deletion strains, growth OD

Measured: normalized growth

C[N+](C)(C)CCOP(=O)([O-])OP(=O)(O)OC[C@H]1OC(n2ccc(N)nc2=O)[C@H](O)[C@@H]1O (some centres not stated)
inactive: locus YAL013W, strain DEP1, stronger effect = lower value 0.99 | locus YAL021C, strain ccr4, stronger effect = lower value 1 | locus YAL026C, strain drs2, stronger effect = lower value 1 | locus YAL030W, strain snc1, stronger effect = lower value 0.991 | locus YBL061C, strain skt5, stronger effect = lower value 0.983 | locus YBR009C, strain hhf1, stronger effect = lower value 1.01 | locus YBR021W, strain FUR4, stronger effect = lower value 1.01 | locus YBR023C, strain chs3, stronger effect = lower value 0.987 | locus YBR171W, strain sec66, stronger effect = lower value 0.962 | locus YBR229C, strain ROT2, stronger effect = lower value 1 | locus YBR231C, strain swc5, stronger effect = lower value 0.976 | locus YBR279W, strain paf1, stronger effect = lower value 0.992 | locus YCL011C, strain gbp2, stronger effect = lower value 0.998 | locus YCL016C, strain dcc1, stronger effect = lower value 1.01 | locus YCL029C, strain bik1, stronger effect = lower value 0.999 | locus YCL061C, strain MRC1, stronger effect = lower value 0.972 | locus YCL069W, strain vba3, stronger effect = lower value 0.975 | locus YCR088W, strain abp1, stronger effect = lower value 0.98 | locus YDL005C, strain med2, stronger effect = lower value 0.977 | locus YDL035C, strain GPR1, stronger effect = lower value 0.993 | locus YDL040C, strain nat1, stronger effect = lower value 0.979 | locus YDL074C, strain BRE1, stronger effect = lower value 0.972 | locus YDL101C, strain DUN1, stronger effect = lower value 0.999 | locus YDL134C, strain PPH21, stronger effect = lower value 1.01 | locus YDL185W, strain tfp1, stronger effect = lower value 0.992 | locus YDL192W, strain arf1, stronger effect = lower value 1.01 | locus YDR001C, strain nth1, stronger effect = lower value 0.978 | locus YDR069C, strain doa4, stronger effect = lower value 0.976 | locus YDR101C, strain arx1, stronger effect = lower value 0.989 | locus YDR137W, strain rgp1, stronger effect = lower value 0.991 | locus YDR150W, strain NUM1, stronger effect = lower value 1 | locus YDR159W, strain sac3, stronger effect = lower value 1 | locus YDR162C, strain NBP2, stronger effect = lower value 0.981 | locus YDR195W, strain ref2 0.94 | locus YDR297W, strain sur2, stronger effect = lower value 0.989 | locus YDR318W, strain mcm21, stronger effect = lower value 1.01 | locus YDR334W, strain swr1, stronger effect = lower value 0.974 | locus YDR335W, strain msn5, stronger effect = lower value 0.991 | locus YDR388W, stronger effect = lower value 1 | locus YDR392W, strain spt3, stronger effect = lower value 1.05 | locus YDR502C, strain sam2, stronger effect = lower value 0.995 | locus YEL003W, strain gim4, stronger effect = lower value 0.986 | locus YEL037C, strain rad23, stronger effect = lower value 0.976 | locus YEL061C, strain CIN8 (second series), stronger effect = lower value 0.971 | locus YEL061C, strain CIN8, stronger effect = lower value 0.996 | locus YER015W, strain faa2, stronger effect = lower value 1 | locus YER016W, strain bim1, stronger effect = lower value 0.985 | locus YER110C, stronger effect = lower value 1 | locus YER111C, strain swi4, stronger effect = lower value 0.978 | locus YER155C, strain BEM2 (second series), stronger effect = lower value 0.98 | locus YER155C, strain BEM2, stronger effect = lower value 0.995 | locus YER167W, strain BCK2, stronger effect = lower value 1.02 | locus YFR010W, strain ubp6, stronger effect = lower value 0.974 | locus YGL078C, strain dbp3, stronger effect = lower value 0.998 | locus YGL086W, strain mad1, stronger effect = lower value 1.01 | locus YGL167C, strain pmr1, stronger effect = lower value 0.973 | locus YGL173C, strain kem1, stronger effect = lower value 0.983 | locus YGL227W, strain vid30, stronger effect = lower value 0.973 | locus YGL240W, strain doc1, stronger effect = lower value 0.969 | locus YGL248W, strain PDE1, stronger effect = lower value 1.02 | locus YGL253W, strain hxk2, stronger effect = lower value 0.993 | locus YGR078C, strain PAC10, stronger effect = lower value 0.997 | locus YGR135W, strain pre9, stronger effect = lower value 0.987 | locus YGR229C, strain SMI1, stronger effect = lower value 0.98 | locus YGR252W, strain gcn5, stronger effect = lower value 1.02 | locus YHR013C, strain ard1, stronger effect = lower value 0.969 | locus YHR027C, strain rpn1, stronger effect = lower value 0.992 | locus YHR030C, strain SLT2, stronger effect = lower value 0.998 and 1 | locus YHR079C, strain IRE1 (second series), stronger effect = lower value 1.01 | locus YHR079C, strain IRE1, stronger effect = lower value 1.01 | locus YHR094C, strain hxt1, stronger effect = lower value 0.997 | locus YHR129C, strain ARP1, stronger effect = lower value 1.01 | locus YHR142W, strain chs7, stronger effect = lower value 0.98 | locus YHR200W, strain rpn10, stronger effect = lower value 1 | locus YIL066C, strain RNR3, stronger effect = lower value 0.995 | locus YIL073C, strain SPO22, stronger effect = lower value 1.06 | locus YIL125W, strain kgd1, stronger effect = lower value 1 | locus YIR030C, strain dcg1, stronger effect = lower value 0.999 | locus YJL092W, strain hpr5, stronger effect = lower value 0.974 | locus YJL095W, strain BCK1 (second series), stronger effect = lower value 0.99 | locus YJL095W, strain BCK1, stronger effect = lower value 0.987 and 0.994 | locus YJL115W, strain asf1, stronger effect = lower value 0.977 | locus YJL129C, strain trk1, stronger effect = lower value 0.99 | locus YJL134W, strain LCB3, stronger effect = lower value 1 | locus YJL154C, strain vps35, stronger effect = lower value 0.981 | locus YJL164C, strain tpk1, stronger effect = lower value 1 | locus YJL166W, strain qcr8, stronger effect = lower value 0.963 | locus YJL168C, strain set2, stronger effect = lower value 1 | locus YJL187C, strain SWE1 (second series), stronger effect = lower value 1 | locus YJL187C, strain SWE1, stronger effect = lower value 0.993 | locus YJR043C, strain POL32, stronger effect = lower value 1.02 | locus YJR066W, strain TOR1, stronger effect = lower value 0.952
